High-throughput results deposited in PubChem by several laboratories.
Rows were chosen to be rich in hits. Some 3.2% of all compounds tested hit in one or more screens of this group.
Dyrk1A ADPGlo = rat Dyrk1A kinase inhibitors, primary screen, biochemical, single point, plate reader. ADP-Glo luminescence, NFATc1 peptide. inhibition, % at 12.5 µM. actives 0.43% (n = 310,000); in the data active means inhibition above about 50%
SMARCA2 act = SMARCA2 (BRM) function activators, primary screen, cell-based, luminescence, high throughput; activation, % at 9.1 µM; MG213 cells, MMTV-luciferase reporter, dexamethasone, overnight; AID 652017, 2013; actives 1% (n = 370,000); in the data active means activation above about 7.8%
Rtt109 HAT inh = inhibitors of C. albicans Rtt109/Vps75 HAT, primary screen, biochemical, ThioGlo CoA-SH fluorescence, plate reader | purified Rtt109/Vps75, 4 h | Histone acetyltransferase RTT109 (Candida albicans (strain SC5314 / ATCC MYA-2876)), … | AID 540336, 2011 | inhibition, % at 34.9 µM | actives 0.16% (n = 330,000);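 active means inhibition of at least 50% in every replicate; inconclusive means best replicate reaches 50% inhibition but some replicates fall short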
Target sequence (Q5AAJ8 whole entry, looked up): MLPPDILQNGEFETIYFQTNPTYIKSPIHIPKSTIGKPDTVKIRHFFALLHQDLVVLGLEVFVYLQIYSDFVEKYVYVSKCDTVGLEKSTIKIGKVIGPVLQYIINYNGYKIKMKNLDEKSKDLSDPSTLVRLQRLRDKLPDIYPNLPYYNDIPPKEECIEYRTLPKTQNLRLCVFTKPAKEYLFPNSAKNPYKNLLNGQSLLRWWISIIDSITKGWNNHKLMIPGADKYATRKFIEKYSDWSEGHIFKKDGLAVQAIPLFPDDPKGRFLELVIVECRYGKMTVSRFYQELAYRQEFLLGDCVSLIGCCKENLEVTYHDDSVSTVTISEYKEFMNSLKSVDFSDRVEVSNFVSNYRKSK
dFosB act-1 = activators of delta FosB homodimer, primary screen, biochemical, fluorescence polarization, TAMRA-CDK5 oligo, single point; Protein FosB (Mus musculus), P13346; purified delta FosB; percent of positive-control signal above neutral wells; activation, % at 25 µM; actives 0.99% (n = 340,000);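 active means mean activation above about 17%, with every replicate also reaching it, limit read from the data, passing the limit was not always enough; inconclusive means only one of the two conditions met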
Target sequence (P13346 whole entry, looked up): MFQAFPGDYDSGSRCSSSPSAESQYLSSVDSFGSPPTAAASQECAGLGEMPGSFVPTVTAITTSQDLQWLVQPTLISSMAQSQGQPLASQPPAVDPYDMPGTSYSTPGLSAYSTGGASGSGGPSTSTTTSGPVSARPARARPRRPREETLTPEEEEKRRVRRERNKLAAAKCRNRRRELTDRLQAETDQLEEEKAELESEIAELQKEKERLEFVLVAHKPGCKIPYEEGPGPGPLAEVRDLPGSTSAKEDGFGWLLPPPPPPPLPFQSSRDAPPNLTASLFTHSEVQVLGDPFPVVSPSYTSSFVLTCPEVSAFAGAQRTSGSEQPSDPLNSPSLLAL
CDK5 inh = inhibitors of human CDK5/p35 kinase, primary screen, biochemical, single concentration | Recombinant CDK5/p35, ADP-Glo luminescence, 60 min | Cyclin-dependent kinase 5 (Homo sapiens) + Cyclin-dependent kinase 5 activator 1 (Homo … | actives 0.01% (n = 330,000) | inhibition, % at 10 µM;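 active means highest replicate inhibition of at least 50% and at least 75% of replicates reaching 50%; inconclusive means only one of the two criteria met; inactive means both criteria failed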
esBAF inh = Bmi1 luciferase reporter increase in mESCs, primary screen, esBAF inhibitor project, mouse ES cells, Bmi1 luciferase knock-in, single point; reporter increase, % at 12.5 µM; actives 2% (n = 350,000); 24 h; 100% = twice the neutral-well signal; in the data active means activation above about 40%; inconclusive means no clear call, values can overlap the other calls;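 further: a rise in the Bmi1 reporter signal indicates esBAF inhibition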
dFosB act-2 = activators of mouse delta FosB DNA binding, confirmation, biochemical, fluorescence polarization, TAMRA-CDK5 oligo, cherry-picked samples. shares compounds with dFosB act-1. AID 588690, 2011. activation, % at 24.9 µM. purified delta FosB; normalised: neutral wells 0, positive control 100. 2,400 tested, under 10 active;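 active means highest replicate activation at or above 34% and every replicate reaching that threshold; inconclusive means meets only one of the two criteria; inactive means meets neither criterion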;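 further: higher polarization means more probe DNA bound by delta FosB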
Large screens that a line does not name were inactive (follow-up assays come after a bar, where shown).

COc1ccc(CC(=O)Nc2nnc(-c3cccc([N+](=O)[O-])c3)s2)cc1	dFosB act-1 22.3 | dFosB act-2 inactive
Cc1nc2ccc(NC(=O)c3ccccc3)cc2s1	none (no result: Rtt109 HAT inh, esBAF inh)
O=[N+]([O-])c1ccc2[nH]c3nc4ccccc4nc3c2c1	dFosB act-1 37.7 | dFosB act-2 inactive
C[C@@H]1C=C(C(=O)NCc2nc3ccccc3[nH]2)O[C@H](OCc2ccc(CO)cc2)C1	none (no result: Dyrk1A ADPGlo)
Cc1ccc(CSc2nnc(NC(=O)Cn3cnc4ccccc4c3=O)s2)cc1	dFosB act-1 31.0 (no result: Rtt109 HAT inh, esBAF inh) | dFosB act-2 inactive
COc1ccc(S(=O)(=O)N[C@@H]2CC[C@@H](CC(=O)O)O[C@H]2CO)cc1	none (no result: Dyrk1A ADPGlo, SMARCA2 act, Rtt109 HAT inh, dFosB act-1, CDK5 inh)
COc1ccc2[nH]c3c(=O)n(CCCC(=O)NC4CCC(C)CC4)c(=S)[nH]c3c2c1 (centres undefined)	dFosB act-1 53.2 | dFosB act-2 inactive
COC(=O)c1c(NC(=O)c2ccccc2)sc2c1CC(C)(C)NC2(C)C	none
CN(C)CC(=O)Nc1ccc2c(c1)[C@H]1C[C@@H](CC(=O)NCc3cccc(F)c3)O[C@H](CO)[C@H]1O2	none (no result: Dyrk1A ADPGlo, SMARCA2 act, Rtt109 HAT inh, dFosB act-1, CDK5 inh)
COc1cc(NC(=O)c2cc([N+](=O)[O-])ccc2NC(=O)CNCc2ccccn2)cc(OC)c1	dFosB act-1 35.5 | dFosB act-2 inactive
C[C@@H]1CN([C@H](C)CO)C(=O)c2cc(N(C)C)ccc2O[C@H]1CN(C)Cc1ccncc1	none (no result: Dyrk1A ADPGlo, SMARCA2 act, Rtt109 HAT inh, dFosB act-1, CDK5 inh)
Cc1nn(-c2nc3ccccc3[nH]2)c(N)c1-c1ccccc1	none (no result: esBAF inh)
N/C(=N\OC(=O)c1ccc(Br)o1)c1cccnc1	none (no result: Dyrk1A ADPGlo, esBAF inh)
Cc1cccc(Cn2nnc3ccccc32)c1O	none
Cc1c(C(=O)OCC(=O)Nc2ccc(S(N)(=O)=O)cc2)oc2c1ccc1ccccc12	dFosB act-1 28.6 | dFosB act-2 inactive
Cc1cc(Cl)nc(-c2ccccc2O)n1	none
Cc1c(N=C2N=C(NC(=O)Nc3ccc(Cl)cc3)c3ccccc32)c(=O)n(-c2ccccc2)n1C	dFosB act-1 38.0 (no result: esBAF inh) | dFosB act-2 inactive
CC(/C=N/NC(=O)c1ccc(Cn2cc([N+](=O)[O-])cn2)o1)=C\c1ccccc1	dFosB act-1 27.9 (no result: esBAF inh) | dFosB act-2 inactive
Cc1ccc(NC(=O)C2CC(=O)n3c(nc4ccccc43)N2)cc1Cl (centres undefined)	dFosB act-1 31.3 | dFosB act-2 inactive
C[C@@H]1CN([C@H](C)CO)S(=O)(=O)c2ccc(-c3cccnc3)cc2O[C@@H]1CN(C)Cc1cncnc1	none (no result: Dyrk1A ADPGlo, SMARCA2 act, Rtt109 HAT inh, dFosB act-1, CDK5 inh)
CNC[C@@H]1Oc2ncc(C#Cc3ccc(F)cc3)cc2C(=O)N([C@H](C)CO)C[C@@H]1C	none (no result: Dyrk1A ADPGlo, SMARCA2 act, Rtt109 HAT inh, dFosB act-1, CDK5 inh)
O=C(COC(=O)c1ccc2ncsc2c1)NCc1ccccc1Cl	dFosB act-1 24 (no result: Dyrk1A ADPGlo) | dFosB act-2 inactive
C[C@H](CO)N1C[C@H](C)[C@@H](CN(C)C(=O)Nc2ccc(C(F)(F)F)cc2)Oc2c(NS(=O)(=O)c3ccc(Cl)cc3)cccc2C1=O	none (no result: Dyrk1A ADPGlo, SMARCA2 act, Rtt109 HAT inh, dFosB act-1, CDK5 inh)
O=C(Oc1coc(CSc2nnc(NC(=O)C3CC3)s2)cc1=O)c1ccccc1	dFosB act-1 23.2 (no result: esBAF inh) | dFosB act-2 inactive
COc1ccccc1NC(=O)NNC(=O)COc1ccc2ccccc2c1	dFosB act-1 20.9 | dFosB act-2 inactive
COc1ccccc1-n1c(N)c(C(N)=O)sc1=S	none (no result: esBAF inh)
O=C1/C(=C/c2cccnc2)SC(=S)N1Cc1ccco1	none (no result: esBAF inh)
CNc1c(NS(=O)(=O)c2ccc3c(c2)CCCC3)c(=O)oc2ccccc12	dFosB act-1 37 | dFosB act-2 inactive
S=C(NCCc1ccccc1)NCCc1ccccc1	none (no result: esBAF inh)
CC(=O)c1ccc2noc(-c3ccccc3)c2c1	none
CCCNC(=O)N1C[C@@H](C)[C@@H](OC)CN(C)C(=O)c2cc(NS(=O)(=O)CC(F)(F)F)ccc2OC[C@H]1C	none (no result: Dyrk1A ADPGlo, SMARCA2 act, Rtt109 HAT inh, dFosB act-1, CDK5 inh)
O=C(NC1CC1)C1CCN(C2CCN(C(=O)c3c(F)cccc3Cl)CC2)CC1	dFosB act-1 26.9 | dFosB act-2 inactive
COc1ccc(Br)cc1/C=C/C(=O)OCC(=O)NCCc1ccc(S(N)(=O)=O)cc1	dFosB act-1 21.8 | dFosB act-2 inactive
COCCN(C(=O)COc1ccccc1)c1nnc(-c2cccnc2)s1	dFosB act-1 32.4 | dFosB act-2 inactive
CCOc1ccc(NC(=S)Nc2ccc3nsnc3c2)cc1	none (no result: CDK5 inh, esBAF inh)
CC(C)NC(=O)N(C)C[C@H]1OCCCC[C@H](C)Oc2ccc(NS(=O)(=O)c3cccs3)cc2C(=O)N([C@@H](C)CO)C[C@@H]1C	none (no result: Dyrk1A ADPGlo, SMARCA2 act, Rtt109 HAT inh, dFosB act-1, CDK5 inh)
C[C@@H]1CN([C@H](C)CO)C(=O)c2cc(-c3ccccc3)cnc2O[C@H]1CN(C)Cc1ccc(C(=O)O)cc1	none (no result: Dyrk1A ADPGlo, SMARCA2 act, Rtt109 HAT inh, dFosB act-1, CDK5 inh)
C=CCNC(=O)/C(=C/c1cn(-c2ccccc2)nc1-c1cccc([N+](=O)[O-])c1)NC(=O)c1ccccc1	dFosB act-1 19 (no result: esBAF inh) | dFosB act-2 inactive
COc1cc(OC)c(-c2nc(-c3ccncc3)no2)cc1OC	dFosB act-1 20.9 (no result: Dyrk1A ADPGlo) | dFosB act-2 inactive
